Shown are actives, neighbours in structure and some others; about 4.2% of the full set was active somewhere.
TIM10 inh – growth inhibitors of isogenic TIM10 control yeast, primary screen, counter-screen for tim10-1 yeast inhibitor project, luminescence, uHTS; S. cerevisiae TIM10 strain growth, BacTiter-Glo luminescence, 24 h; inhibition, % at 10 µM; 330,000 tested, 1.4% active; AID 463195, 2010;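 active means inhibition of 40% or more at the single tested concentration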;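 further: wild-type TIM10 isogenic control strain grown at permissive 25 °C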
NLRP3 yeast inh – NALP3 inflammasome inhibitors in reconstituted yeast, primary screen, luminescence, uHTS. Yeast reconstituted NLRP3/ASC/caspase-1, beta-gal luminescence, 24 h. inhibition, % at 10 µM. 330,000 tested, 0.39% active. AID 2825, 2010;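 active means inhibition of 50% or more; inactive means inhibition below 50%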;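 further: plate controls were induced DMSO wells for no effect and uninduced yeast grown without galactose for full effect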
tim10-1 inh – growth inhibitors of tim10-1 mutant yeast, primary screen, luminescence, uHTS; S. cerevisiae tim10-1 ts strain growth, BacTiter-Glo, 24 h; inhibition, % at 20 µM; 330,000 tested, 2.2% active; AID 463190, 2010;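 active means inhibition of at least 40%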;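 further: mutant grown at 25 °C; 0% = DMSO wells with yeast and 100% = wells holding no yeast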
PfHsp90 yeast 2 – growth inhibition of PfHsp90-expressing yeast, primary screen, antimalarial PfHsp90 inhibitor project, S. cerevisiae, BacTiter-Glo luminescence, single point, set 2. AID 504621, 2011. inhibition, % at 9.4 µM. 310,000 tested, 0.32% active. BacTiter-Glo ATP, 48 h; yeast lacking PDR1 and PDR3 efflux regulators;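 active means every replicate shows inhibition above about 80%, whatever the replicate mean, limit read from the data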;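 further: 0% = DMSO neutral controls and 100% = 20 µM radicicol positive controls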
NALP1 inh – NALP1 inflammasome inhibitors in reconstituted yeast, colorimetric, S. cerevisiae, triplicate retest; 280,000 tested, 0.61% active; S. cerevisiae NALP1/ASC/caspase-1 growth, X-gal OD620, 72 h; inhibition, % at 10 µM; in the data active means inhibition mostly above about 24%, no sharp cut-off; inactive means mostly below about 32%
tim23-1 inh – growth inhibitors of tim23-1 mutant yeast, primary screen, luminescence, uHTS. S. cerevisiae tim23-1 growth, BacTiter-Glo luminescence, 24 h. inhibition, % at 20 µM. 330,000 tested, 1.3% active. AID 463212, 2010;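 active means growth inhibition of the mutant yeast at or above 50%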;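 further: temperature-sensitive mutant grown at 25 °C; plate controls were DMSO-treated mutant yeast for no effect and medium wells lacking yeast for full effect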
NALP3 confirm – NALP3 inhibitors retested in yeast, confirmation, luminescence, single concentration | shares compounds with NLRP3 yeast inh | yeast expressing human NALP3 | inhibition, % at 10 µM | 1,300 tested, 81% active | AID 435006, 2010; in the data active means inhibition above about 48%
Casp1 ASC ctr – CASP1-PYCARD signaling inhibition in yeast, confirmatory test, counterassay for NLRP3 inhibitor program, one-dose; shares compounds with NLRP3 yeast inh; yeast expressing Caspase-1-ASC, luminescence counter screen; inhibition, % at 10 µM; 1,000 tested, 66% active
NALP3 yeast rt – NALP3 inhibitors in yeast, repeat test, confirmation, luminescence, single concentration, retest; shares compounds with NLRP3 yeast inh; yeast expressing human NALP3, luminescence read-out; inhibition, % at 10 µM; 1,000 tested, 53% active; AID 488794, 2010
Numbers without * were called inactive. Unless noted, no stated cut-off is given here; in the data, active means inhibition above about 50%; inactive means the rest.

Results for CCOC(C(=O)OCCCN(CC)CC)(c1ccccc1)c1ccccc1 ?
TIM10 inh: -1; NLRP3 yeast inh: 23; tim10-1 inh: 7; NALP1 inh: 16; tim23-1 inh: 5

What do the screens show for `Oc1cc(Cl)c(Cl)c(Cl)c1`?
PfHsp90 yeast 2: -7

What do the screens show for `CC(C)(C)C(=O)N1Cc2cnnn2-c2ccccc2C1C#N` (stereo not drawn)?
PfHsp90 yeast 2: 10

How did COc1ccc(C(=O)C(Cc2ccccc2)N(C)C)cc1 (stereo not drawn) do in these assays?
TIM10 inh: -4; NLRP3 yeast inh: 56*; tim10-1 inh: 22; PfHsp90 yeast 2: 1; NALP1 inh: 40; tim23-1 inh: 19; NALP3 confirm: 72*; Casp1 ASC ctr: 44; NALP3 yeast rt: 39

How did O=[N+]([O-])c1ccc(N2CCCCCC2)c2ncccc12 do in these assays?
TIM10 inh: -1; NLRP3 yeast inh: 54*; tim10-1 inh: 16; NALP1 inh: 8; tim23-1 inh: 10; NALP3 confirm: 56*; Casp1 ASC ctr: 53*; NALP3 yeast rt: 52*

Results for CC(=O)OC1C=CC2[C@H]3Cc4ccc(O)c5c4[C@@]2(CCN3C)C1O5 (stereo partly drawn) ?
TIM10 inh: 0; NLRP3 yeast inh: 6; tim10-1 inh: 8; tim23-1 inh: 13

Results for C[C@]12CCC3C(CC[C@H]4C[C@H](OC(=O)c5cccnc5)CC[C@]34C)C1CCC2=O (stereo partly drawn) ?
TIM10 inh: 4; NLRP3 yeast inh: 54*; tim10-1 inh: 25; PfHsp90 yeast 2: 0; tim23-1 inh: 30; NALP3 confirm: 60*

How did CN(C)C(Cc1ccc(C#N)cc1)C(=O)c1ccccc1 (stereo not drawn) do in these assays?
TIM10 inh: -7; NLRP3 yeast inh: 8; tim10-1 inh: 35; PfHsp90 yeast 2: -14; NALP1 inh: 35; tim23-1 inh: 13

How did N#CC(C#N)=Cc1ccc(-c2ccccc2)o1 do in these assays?
TIM10 inh: 31; NLRP3 yeast inh: 73*; tim10-1 inh: 18; NALP1 inh: 35; tim23-1 inh: 26; NALP3 confirm: 74*

Results for C[C@]12CCC3C(CC[C@@H]4C[C@@H](O)CC[C@]34C)C1CC[C@@H]2O (stereo partly drawn) ?
PfHsp90 yeast 2: -10

What do the screens show for `CC(N)C(=O)OC(C)(C)Cc1ccc(Cl)cc1` (stereo not drawn)?
TIM10 inh: 14; NLRP3 yeast inh: 69*; tim10-1 inh: 12; PfHsp90 yeast 2: -10; tim23-1 inh: 11; NALP3 confirm: 56*; Casp1 ASC ctr: 48; NALP3 yeast rt: 56*

What do the screens show for `CCC1(CC)C(=O)NC(=O)N(CCc2ccccn2)C1=O`?
PfHsp90 yeast 2: -26

How did CC(C)c1ccc(C2NCc3ccccc3-n3cccc32)cc1 (stereo not drawn) do in these assays?
TIM10 inh: 5; NLRP3 yeast inh: 64*; tim10-1 inh: 34; PfHsp90 yeast 2: 2; NALP1 inh: 38*; tim23-1 inh: 34; NALP3 confirm: 40; Casp1 ASC ctr: 60*; NALP3 yeast rt: 58*

How did COC(=O)C1=C(c2cc3ccccc3s2)C[C@@H]2CC[C@H]1N2C do in these assays?
TIM10 inh: 2; NLRP3 yeast inh: 22; tim10-1 inh: 0; PfHsp90 yeast 2: 7; tim23-1 inh: 6

Results for COC(=O)[C@@H]1[C@@H](C(=O)OC)C2(c3ccccc3-c3ccccc32)N(c2ccc(Cl)cc2)N1C#N ?
TIM10 inh: 21; NLRP3 yeast inh: 9; tim10-1 inh: 33; PfHsp90 yeast 2: -26; NALP1 inh: -5; tim23-1 inh: 26

What do the screens show for `C[C@]12CCC3C(CC[C@H]4C[C@H](N)CC[C@]34C)C1CC[C@H]2O` (stereo partly drawn)?
TIM10 inh: 1; NLRP3 yeast inh: 25; tim10-1 inh: 22; PfHsp90 yeast 2: 13; NALP1 inh: 16; tim23-1 inh: 21

What do the screens show for `CN1CCC2(CC1)CC(NC=O)c1ccccc1O2` (stereo not drawn)?
TIM10 inh: 4; NLRP3 yeast inh: 3; tim10-1 inh: 10; PfHsp90 yeast 2: 23; NALP1 inh: 6; tim23-1 inh: 9

How did C[C@]12CCC3C(CC[C@H]4C[C@H](O)CC[C@]34C)C1CCC2=O (stereo partly drawn) do in these assays?
TIM10 inh: -18; NLRP3 yeast inh: 53*; tim10-1 inh: 2; PfHsp90 yeast 2: 5; tim23-1 inh: 39; NALP3 confirm: 68*

How did CC(=O)OC1CCC2(C)C(CCC3C2CC(=O)C2(C)C3CC(N3CC3)C2C(C)=O)C1 (stereo not drawn) do in these assays?
PfHsp90 yeast 2: -6

How did C[C@]1(O)CCC2C3CC[C@@H]4CC(=O)CC[C@]4(C)C3CC[C@@]21C (stereo partly drawn) do in these assays?
TIM10 inh: -12; NLRP3 yeast inh: 55*; tim10-1 inh: -1; PfHsp90 yeast 2: 6; tim23-1 inh: 27; NALP3 confirm: 69*; Casp1 ASC ctr: 68*; NALP3 yeast rt: 42

Results for S=C(N1CCCCCC1)N1CC1 ?
PfHsp90 yeast 2: -13

What do the screens show for `N=c1sccn1Cc1ccccc1F`?
PfHsp90 yeast 2: 5; NALP1 inh: 8

Results for CCN(CCNc1ccc([N+](=O)[O-])c2cccnc12)S(=O)(=O)c1ccc(Cl)cc1 ?
TIM10 inh: 2; NLRP3 yeast inh: 50*; tim10-1 inh: 12; PfHsp90 yeast 2: 5; NALP1 inh: -3; tim23-1 inh: 8; NALP3 confirm: 65*; Casp1 ASC ctr: 37; NALP3 yeast rt: 34
